Experimental data published in PubChem BioAssay AID651658 (Broad Institute, 2012).
Where “and” joins values, the source holds several entries; their conditions need not be identical. Identical values can stand only once. Screen size: about 340,000 compounds; about 5,100 (1.5%) were called active. Many of the other results were omitted from the sample, so actives are more common in it than they were. Unmarked numbers belong to inactive results.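 How the source made its calls: active means mean Tm shift, scaled 0 neutral to 100 positive control, at about 1.3% or above, every replicate too (limit read from the data); inconclusive means no clear call, values can overlap the other calls; inactive means the rest.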

target: Fibroblast growth factor 22 (Homo sapiens) (UniProt Q9HCT0); assay: FGF22 ligand-induced thermal stabilization – biophysical, thermal shift, single point, FGF22 synaptogenesis inhibitor project, primary screen (AID 651658); details: recombinant FGF22 thermal shift, SYPRO orange fluorescence; at 9.99 µM; active compounds read high; percent of sucrose octasulfate shift, DMSO zero
Sequence (Q9HCT0 whole entry, looked up): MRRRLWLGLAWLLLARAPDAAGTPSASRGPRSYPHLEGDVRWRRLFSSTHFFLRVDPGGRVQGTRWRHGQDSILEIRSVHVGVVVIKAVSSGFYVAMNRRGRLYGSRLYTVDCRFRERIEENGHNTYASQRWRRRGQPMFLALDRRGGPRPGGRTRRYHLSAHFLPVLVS

SMILES | activity (Tm shift, normalised)
CCCc1cn(CC[C@H]2CC[C@@H](NS(=O)(=O)c3ccccc3Cl)[C@@H](CO)O2)nn1 | -0.219%
CC(=O)c1c(C)[nH]c(C(=O)Nc2cc(S(=O)(=O)N(C)C)ccc2C)c1C | 43.3% (active)
Cc1ccccc1-c1ccc2c(c1)O[C@H](CN(C)C)[C@H](C)CN([C@@H](C)CO)S2(=O)=O | 0.074%
COc1ccccc1NC(=O)CSc1nnc(CNC(=O)c2ccccc2F)o1 | 0.09%
CCC(=O)Nc1ccc2c(c1)C(=O)N(C)C[C@H](OC)[C@H](C)CN(C(=O)c1ccccc1F)[C@@H](C)CO2 | 0.053%
CCCCNC(=O)N1CCN(S(C)(=O)=O)CC1 | 43% (active)
C[C@@H]1CN([C@@H](C)CO)C(=O)c2cc(NC(=O)Nc3ccc4c(c3)OCO4)ccc2O[C@@H](C)CCCCO[C@@H]1CN(C)S(=O)(=O)c1cccs1 | 0.586%
CN1C[C@H](O)COC[C@H]2O[C@H](CC(=O)NC3CCC3)CC[C@@H]21 | 0.225%
COc1cc(C(=S)NCc2ccccc2)cc(Br)c1O | 44.4% (active)
O=C(C[C@H]1C[C@@H]2c3cc(NC(=O)C4CCC4)ccc3O[C@@H]2[C@H](CO)O1)NCCN1CCCCC1 | 0.001%
COCC(=O)Nc1ccc2c(c1)[C@H]1C[C@@H](CC(=O)NCc3ccccc3F)O[C@H](CO)[C@H]1O2 | -0.327%
CC1CCN(S(=O)(=O)c2ccc3[nH]c(=O)ccc3c2)CC1 | 43.3% (active)
Cc1ccc(OCC(=O)Nc2ccc(N3CCN(C(=O)c4ccco4)CC3)cc2)c(C)c1 | -0.015%
CCC1C(=O)NCCN1C(=O)c1ccc2nc(Cc3ccc(OC)cc3)oc2c1 (configuration not stated) | 0.064%
COc1ccc2c3c([nH]c2c1)[C@@H](CO)N(C(=O)C1CC1)CC31CCN(Cc2nccs2)CC1 | 0.119%
O=C(OCC(=O)N1CCN(C(=O)c2ccco2)CC1)c1cccc(O)c1 | 0.05%
O=S(=O)(c1ccccc1)c1nc(-c2ccccc2F)oc1NCc1cccnc1 | 44.2% (active)
O=C(Nc1cccc(F)c1)N[C@@H]1CC[C@@H](CCn2cc(Cc3ccccc3)nn2)O[C@@H]1CO | 0.097%
Nc1nonc1-n1nnc(C(=O)N/N=C/c2c[nH]c3ccccc23)c1-c1ccccc1 | 0.702%
COc1ccc(NC(=O)Nc2ccc3c(c2)[C@@H]2C[C@@H](CC(=O)NCc4ccncc4)O[C@@H](CO)[C@@H]2O3)cc1 | -0.189%
CNC(=O)C[C@H]1CC[C@H]2[C@H](COc3ccc(NC(=O)c4cccc(F)c4)cc3C(=O)N2C)O1 | -0.14% and 0.048%
CS(=O)(=O)N1[C@H](CO)[C@H](c2ccccc2)C12CN(C(=O)C1CC1)C2 | -0.066%
C[C@@H]1CCCCO[C@@H](CN(C)C(=O)NC2CCCCC2)[C@H](C)CN([C@H](C)CO)C(=O)c2cc(NS(=O)(=O)c3ccc(Cl)cc3)ccc2O1 | 0.906%

SMILES | activity (Tm shift, normalised)
C[C@@H]1CN([C@@H](C)CO)S(=O)(=O)c2ccc(C#C[C@@H](C)O)cc2O[C@@H]1CN(C)C(=O)CN(C)C | -0.212%
C[C@@H]1CCCCO[C@@H](CN(C)Cc2ccncc2)[C@@H](C)CN([C@@H](C)CO)C(=O)c2cc(NC(=O)Nc3ccc(F)cc3)ccc2O1 | -0.232%
CCc1ccccc1NC(=O)CN1CCN(C(=O)c2cc(C3CC3)nn2-c2ccccc2)CC1 | 44.1% (active)
O=C(C[C@H]1CC[C@H]2[C@@H](COC[C@@H](O)CN2S(=O)(=O)c2cccc(Cl)c2)O1)NC1CCCC1 | -0.093%
COc1ccccc1C(=O)Nc1ccccc1C(=O)Nc1ccccc1 | -0.098%
CC(=O)N1c2ccc(S(=O)(=O)N3CCCC(C(=O)NCc4ccc(Cl)cc4)C3)cc2CC1C (configuration not stated) | 0.095%
CS(=O)(=O)N1[C@H](C#N)[C@H](c2ccccc2-c2ccc(F)cc2)[C@@H]1CO | 0.124%
C[C@@H]1CN([C@@H](C)CO)C(=O)CCCn2cc(nn2)CO[C@@H]1CN(C)S(=O)(=O)c1ccccc1C#N | -0.156%
CC(C)NC(=O)N(C)C[C@H]1Oc2ccc(NC(=O)CCCCCC(=O)Nc3ccccc3N)cc2C(=O)N([C@@H](C)CO)C[C@@H]1C | -0.213%
COc1ccc(S(=O)(=O)N(C)C[C@@H]2Oc3ccc(NC(=O)CCN4CCOCC4)cc3CC(=O)N([C@@H](C)CO)C[C@@H]2C)cc1 | -0.109%
O=C(N[C@H]1CC[C@@H](CCNS(=O)(=O)c2cccc(Cl)c2)O[C@@H]1CO)c1ccccc1 | -0.047%
O=C(NN=Cc1ccc([N+](=O)[O-])cc1)C1CC1 | -0.001%
N#C[C@@H]1[C@H](c2ccc(C#CC3CCCCC3)cc2)[C@@H](CO)N1S(=O)(=O)c1ccccc1 | 0.098%
CN1C(=O)c2cccc3c(N)ccc(c23)C1=O | 28.3% (active)
C[C@H](CO)N1C[C@H](C)[C@@H](CN(C)C(=O)c2cnccn2)Oc2ncc(-c3ccccc3F)cc2C1=O | -0.163%
CCS(=O)(=O)N1CCC2(CC1)CN(Cc1ccc3c(c1)OCO3)[C@H](CO)c1[nH]c3cc(OC)ccc3c12 | 0.042%
Cc1noc(C)c1NC(=O)N(C)C[C@H]1OCCCC[C@H](C)Oc2ccc(NC(=O)Cc3ccccc3)cc2C(=O)N([C@H](C)CO)C[C@@H]1C | 1.07%
COc1cccc(S(=O)(=O)N2[C@@H]3CNC[C@H]2C3c2ccc(-c3cccc(C(=O)N(C)C)c3)cc2)c1 (some centres not stated) | 0.014%
Cn1c2ccccc2c(=O)c2c(O)cccc21 | 43.7% (active)
Cc1ccccc1NC(=O)Cc1nc(COC(=O)CNC(=O)c2ccc(Cl)cc2Cl)cs1 | 0.003%
COc1ccc(C[C@@H]2CCc3cnnn3COC[C@H](c3ccccc3)NC2=O)cc1 | 0.006%
COc1ccc(C(=O)COC(=O)CNC(=O)c2cccs2)cc1Br | -0.191%
C[C@H](CO)N1C[C@H](C)[C@@H](CN(C)S(=O)(=O)c2ccc(F)cc2)Oc2cc(C3=CCCC3)ccc2S1(=O)=O | -0.123%

SMILES | activity (Tm shift, normalised)
O=C(NCC1CCCCC1)NCC1CCCCC1 | 0.197%
COc1cc([N+](=O)[O-])ccc1NC(=O)CN1CCCC1 | 1.49% (active)
OCCN1CCN(C(=S)c2ccc(-c3ccccc3)cc2)CC1 | -0.171%
Cc1c(CCOC(=O)CC23CC4CC(CC(C)(C4)C2)C3)sc[n+]1Cc1ccc([N+](=O)[O-])cc1 | -0.223%
CO[C@H]1CC[C@H]2CCN(C)C(=O)C[C@@H](c3ccccc3)CN(C)C(=O)c3cccc(C#N)c3OC[C@@H]1O2 | 0.156%
c1ccc2cc3[nH]c(CN4CCCCC4)nc3cc2c1 | -0.01%
C[C@@H]1CCCCO[C@H](CN(C)Cc2ccccc2)[C@@H](C)CN([C@H](C)CO)C(=O)c2cc(NC(=O)Cc3ccccc3)ccc2O1 | 0.467%
O=C(Cc1cccnc1)N[C@H]1CC[C@H](CCn2cc(-c3ccccc3F)nn2)O[C@H]1CO | 8.31% (active)
CO[C@@H]1CN(C)C(=O)c2cc(NS(=O)(=O)CC(F)(F)F)ccc2OC[C@H](C)N(C)C[C@H]1C | -0.229%
O=C(CN1C(=O)S/C(=C\c2ccccc2Cl)C1=O)NC1C=CS(=O)(=O)C1 (configuration not stated) | 43.2% (active)
OC(COc1ccccc1)CN1CCN(c2cccc(Cl)c2)CC1 (configuration not stated) | 0.055%
C/C=C/c1cccc(-c2nc(C(=O)NCCN3CCCCC3)cc3c2[C@@H](CCO)N([S@](=O)C(C)(C)C)C3)c1 | 0.178%
CC1CN(C(=O)c2cccc(NS(=O)(=O)c3ccc(Br)cc3)c2)CC(C)O1 (configuration not stated) | 0.103%
O=C(Nc1cccc(F)c1)NC1CCCCCCC1 | 0.32%
Cc1ccccc1OS(=O)(=O)c1cccc([N+](=O)[O-])c1 | 43% (active)
C/C=C/c1ccc([C@H]2[C@@H](CO)N3CCCCN(C(=O)c4ccc(F)cc4)C[C@@H]23)cc1 | -0.174%
O=C(c1cccnc1)N1C[C@H]2[C@@H](c3ccccc31)[C@@H](CO)N2C(=O)Nc1ccccc1F | -0.686%
COc1ccc(C2c3c(C)nn(-c4ccccc4)c3NC(=O)N2c2ccccc2)cc1 (configuration not stated) | 42.9% (active)
COC(=O)c1cc(C(=O)N(Cc2ccccc2)c2ccccn2)cc([N+](=O)[O-])c1 | 0.167%
CC(NC(=O)Nc1ccc2c(c1)OCO2)c1ccncc1 (configuration not stated) | 0.039%
CCOc1ncccc1C(=O)OCC(=O)Nc1cccc(S(=O)(=O)N2CCCCCC2)c1 | 0.065%
